Data: PubChem BioAssay (NCATS)
Inconclusive results are not listed. Entries that show only a call come without a potency. Active and inactive are the calls of the source. Calls follow the shape of the dose curve; as a rule, active = well fitted inhibition curve with a large enough effect; inconclusive = small, poorly fitted or top-dose-only effect; inactive = flat fitted curve, though single readings scatter.

tested on: CP252; assay: qHTS profiling for inhibitors of Plasmodium falciparum proliferation (AID 504749); also: nearly all actives have a fitted effect of over 60% in size; settings: P. falciparum in erythrocytes, SYBR Green DNA, 72 h; series mostly up to 28.7 µM
Summary of the method: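 Quantitative HTS: compounds pinned into medium, infected erythrocytes added (0.3% parasitemia, 2.5% hematocrit), 72 h culture at 37 C under 5% CO2. Saponin/Triton lysis with SYBR Green I, overnight RT, then fluorescence read.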
Potency is read from the fitted curve at half-maximal effect.

Compound	Potency
NC(=O)N1c2ccccc2CC(=O)c2ccccc21	inactive
CNS(=O)(=O)Cc1ccc2[nH]cc(CCN(C)C)c2c1	inactive
CCCc1cc(C(N)=S)ccn1	inactive
CCCN[C@H]1CCc2nc(N)sc2C1	inactive
COc1ccc(C(=O)CC(=O)c2ccc(C(C)(C)C)cc2)cc1	inactive
CC(C)Cn1cnc2c(N)nc3ccccc3c21	inactive
Nc1nc(N)nc(-c2cc(Cl)ccc2Cl)n1	inactive
OC(Cn1cncn1)(Cn1cncn1)c1ccc(F)cc1F	inactive
CC(C)OC(=O)C(C(=O)OC(C)C)=C1SC=CS1	inactive
NCCCC(O)(P(=O)(O)O)P(=O)(O)O	inactive
CC1=CC(=O)c2ccccc2C1=O	inactive
Nc1ccc(S(=O)(=O)Nc2ccccn2)cc1	inactive
Cc1noc(NS(=O)(=O)c2ccc(N)cc2)c1C	inactive
O=c1cc(O)c(Cl)c[nH]1	inactive
Cn1nnc2c(C(N)=O)ncn2c1=O	inactive
CNC1CCCN(c2c(F)cc3c(=O)c(C(=O)O)cn(C4CC4)c3c2OC)C1 (centres undefined)	inactive
C#CCN[C@@H]1CCc2ccccc21	inactive
COc1cc(NCc2ccc3nc(N)nc(N)c3c2C)cc(OC)c1OC	251 nM (active)
N[C@@H](C(=O)N[C@@H]1C(=O)N2C(C(=O)O)=C(Cl)CS[C@H]12)c1ccccc1	inactive
CN(C)CCc1c[nH]c2ccc(CS(=O)(=O)N3CCCC3)cc12	inactive
C[C@]12C=CC(=O)C=C1CC[C@@H]1[C@@H]2C(=O)C[C@@]2(C)[C@H]1CC[C@]2(O)C(=O)CO	inactive
Nc1[nH]c(=O)ncc1F	inactive
COc1ccc(-c2ccc3cc(C(=O)O)ccc3c2)cc1C12CC3CC(CC(C3)C1)C2	inactive
O=NN(CCCl)C(=O)NC1CCCCC1	inactive
CC[C@H](C)C(=O)O[C@H]1C[C@@H](C)C=C2C=C[C@H](C)[C@H](CC[C@@H]3C[C@@H](O)CC(=O)O3)[C@H]21	inactive
Cc1cccc(Nc2ccncc2S(=O)(=O)NC(=O)NC(C)C)c1	inactive
CN1CCN(c2c(F)cc3c(=O)c(C(=O)O)cn(CCF)c3c2F)CC1	inactive
CCOC(=O)[C@H](CCc1ccccc1)N[C@H]1CS[C@H](c2cccs2)CN(CC(=O)O)C1=O	inactive
N=C(N)c1ccc(OCCCCCOc2ccc(C(=N)N)cc2)cc1	2000 nM (active)
